The results in this text go back to PubChem BioAssay.

Test [1] can be described thus: anti-His antibody binders, primary screen, artefact control for SMM control protein annotation, biochemical, small-molecule microarray, 635 nm fluorescence (AID 1128).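 Note: score merges feature fluorescence with signal-to-noise for each printed compound spot.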 The following applies: anti-His Alexa647 antibody binding, higher = more signal.
The test system of test [2] is Human papillomavirus type 1a E7 protein (residues 1-88). The test can be described thus: HPV1a E7 small-molecule binders, primary screen, biochemical, small-molecule microarray, residues 1-88, 635 nm (AID 1129). Particulars: small-molecule microarray binding, fluorescence 635 nm; higher = more signal.
The target of test [3] is Focal adhesion kinase 1 (Homo sapiens) (UniProt Q05397). The test can be described thus: small-molecule microarray binders of FAK, primary screen, biochemical, 635/667 nm fluorescence, BSA, DTT (AID 1130).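 Note: composite of spot emission at 667 nm and signal to noise over triplicate slides.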 The following applies: PTK2 binding, 635 nm fluorescence, higher = more signal.
Focal adhesion kinase 1 (Homo sapiens), sequence (Q05397 whole entry, looked up): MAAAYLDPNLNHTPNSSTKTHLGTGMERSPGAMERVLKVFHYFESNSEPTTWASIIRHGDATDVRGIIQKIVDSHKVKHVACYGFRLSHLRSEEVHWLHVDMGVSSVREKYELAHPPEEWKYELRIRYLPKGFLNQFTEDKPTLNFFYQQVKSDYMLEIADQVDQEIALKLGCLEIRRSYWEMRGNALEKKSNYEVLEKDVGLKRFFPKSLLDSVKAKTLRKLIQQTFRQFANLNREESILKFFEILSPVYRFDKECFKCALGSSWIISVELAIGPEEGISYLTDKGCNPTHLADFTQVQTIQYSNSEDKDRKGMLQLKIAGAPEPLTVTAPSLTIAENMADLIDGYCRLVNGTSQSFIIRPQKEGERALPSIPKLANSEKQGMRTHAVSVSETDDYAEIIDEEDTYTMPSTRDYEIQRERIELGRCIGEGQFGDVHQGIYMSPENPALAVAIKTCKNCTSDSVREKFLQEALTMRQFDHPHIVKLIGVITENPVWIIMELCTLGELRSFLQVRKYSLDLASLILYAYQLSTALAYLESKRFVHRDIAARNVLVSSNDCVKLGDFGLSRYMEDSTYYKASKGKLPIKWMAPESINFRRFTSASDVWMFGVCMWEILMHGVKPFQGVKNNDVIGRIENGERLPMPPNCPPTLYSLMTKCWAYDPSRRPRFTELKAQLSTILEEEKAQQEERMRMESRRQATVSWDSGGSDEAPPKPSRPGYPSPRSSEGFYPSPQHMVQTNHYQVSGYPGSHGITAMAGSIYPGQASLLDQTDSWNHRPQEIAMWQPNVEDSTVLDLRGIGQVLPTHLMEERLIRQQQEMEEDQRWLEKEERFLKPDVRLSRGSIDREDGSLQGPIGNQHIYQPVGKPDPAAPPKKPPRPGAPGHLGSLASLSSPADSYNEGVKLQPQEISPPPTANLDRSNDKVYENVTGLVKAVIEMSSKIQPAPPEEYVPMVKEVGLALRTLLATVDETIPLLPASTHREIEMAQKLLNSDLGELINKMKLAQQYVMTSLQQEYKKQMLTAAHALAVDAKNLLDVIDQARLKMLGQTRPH
For test [4], the system named is Fibrinogen (Alexa647-labelled). Nature of the test: fibrinogen binders on compound microarrays, profiling panel, artefact control for SMM control-protein annotation, biochemical, small-molecule microarray, 635/667 nm fluorescence (AID 1131).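 Note: z-score merges 667 nm fluorescence with per-spot signal-to-noise over triplicate slides.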 The following applies: fibrinogen-A647 binding fluorescence, higher = more signal.
Test [5] addresses Follistatin (Homo sapiens) (UniProt P19883). The test can be described thus: follistatin binders on small-molecule microarrays, primary screen, biochemical, small-molecule microarray, 635/667 nm fluorescence (AID 1132). Particulars: FST binding, 635 nm fluorescence, higher = more signal.
Test [6] addresses Fibroblast growth factor 2 (Homo sapiens) (UniProt P09038). The test can be described thus: FGF2 binders on small-molecule microarrays, primary screen, biochemical, small-molecule microarray, 635/667 nm fluorescence (AID 1133). Particulars: small-molecule microarray binding, FGF2, fluorescence 635/667; higher = more signal.
Test [7] in a line: mitochondrial membrane potential change in A549 cells, profiling panel, cell-based, JC-1 fluorescence, basal, 24 h, 100 nL (AID 1138).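 Note: A549 lung adenocarcinoma cells under basal conditions with no added stimulus; test concentration not given here.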 The following applies: higher = more signal.
In a further test the test system is Lefty1. Nature of the test: Lefty1 binders on small-molecule microarrays, primary screen, biochemical, small-molecule microarray, 635/667 nm fluorescence (AID 1139). The following applies: small-molecule microarray binding, fluorescence 635/667; higher = more signal.
The test system of test [8] is wheat germ agglutinin (Triticum aestivum), Alexa647-labelled. Nature of the test: wheat germ agglutinin binders on compound microarrays, profiling panel, artefact control for SMM control-protein annotation, biochemical, small-molecule microarray, 635/667 nm fluorescence (AID 1140).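 Note: score merges 667 nm feature emission with signal to noise over triplicate slides.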 The following applies: WGA-A647 binding, 635 nm fluorescence, higher = more signal.
Test [9] deals with Luciferin 4-monooxygenase (Photinus pyralis) (UniProt P08659). Nature of the test: firefly luciferase enzyme inhibitors, primary screen, biochemical, luminescence, purified enzyme, 2006 set (AID 1141).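 Note: cell-free assay with purified firefly luciferase at 100 ng per well in PBS; test concentration not given here.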 The following applies: SteadyGlo luminescence, 30 min, higher = more signal, called active from +8 up or from −8 down.
Luciferin 4-monooxygenase (Photinus pyralis), sequence (P08659 whole entry, looked up): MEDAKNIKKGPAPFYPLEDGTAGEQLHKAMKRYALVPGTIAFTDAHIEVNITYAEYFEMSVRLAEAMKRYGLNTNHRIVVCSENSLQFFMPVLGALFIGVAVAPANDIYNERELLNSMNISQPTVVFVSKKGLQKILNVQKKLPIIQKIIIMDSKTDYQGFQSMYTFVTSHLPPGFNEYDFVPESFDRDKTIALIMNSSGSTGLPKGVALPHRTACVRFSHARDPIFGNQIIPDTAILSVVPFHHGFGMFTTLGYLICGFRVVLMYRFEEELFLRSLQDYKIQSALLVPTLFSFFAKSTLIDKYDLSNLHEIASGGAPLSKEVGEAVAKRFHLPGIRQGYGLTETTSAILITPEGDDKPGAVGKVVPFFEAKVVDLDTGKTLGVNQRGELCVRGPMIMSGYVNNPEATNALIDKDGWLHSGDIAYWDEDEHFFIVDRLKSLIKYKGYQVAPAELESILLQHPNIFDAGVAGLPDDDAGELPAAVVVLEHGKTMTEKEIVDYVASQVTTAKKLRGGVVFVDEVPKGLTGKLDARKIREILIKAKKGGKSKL
The test system of test [10] is Wnt5a (protein binding on small-molecule microarray). The test can be described thus: Wnt5a binders on small-molecule microarray, primary screen, biophysical, 635/667 nm fluorescence (AID 1142).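 Note: fluorescence read at 667 nm with signal to noise per printed feature.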 The following applies: 635 nm fluorescence, higher = more signal.
Test [11] can be described thus: cell viability in Huh7 cells, primary screen, cytotoxicity control for HCV replication inhibitor project, CellTiter-Glo luminescence, basal, 48 h (AID 1143).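 Note: Huh7 hepatoma cells carrying a hepatitis C replication reporter with no stimulus; test concentration not given here.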 The following applies: Huh7 HCV replicon, higher = more signal, called active from +8 up or from −8 down. A general note: In ATP-based viability assays light output follows the ATP content of the culture.
The nature of test [12]: P. aeruginosa biofilm formation inhibitors, primary screen, PAO1 strain, BacTiter-Glo luminescence, LB-PBS (AID 1144). Particulars: 12 h, higher = more signal.
Test [13] can be described thus: CREB reporter modulators without forskolin, primary screen, cell-based, PC12, CRE-LacZ reporter, unstimulated (AID 1145). The following applies: no forskolin, luminescence, 4.5 h, higher = more signal, called active from +8 up or from −8 down.
Test [14] is described as follows: CREB reporter modulators under forskolin, primary screen, cell-based, PC12, CRE-LacZ reporter, forskolin-stimulated (AID 1146).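 Note: PC12 cells with 6xCRE LacZ reporter stimulated by forskolin 10 µM; beta-galactosidase reporter signal reflecting CREB driven transcription.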 The following applies: luminescence, 4.5 h, higher = more signal, called active from +8 up or from −8 down.
Test [15] deals with Streptavidin (Streptomyces avidinii) (UniProt P22629). The test can be described thus: streptavidin binders on small-molecule microarray, primary screen, artefact control for SMM compound annotation, biophysical, 635/667 nm fluorescence (AID 1147).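 Note: signal reflects streptavidin binding to arrayed compounds as a control protein.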 Particulars: streptavidin binding, higher = more signal.
Streptavidin (Streptomyces avidinii), sequence (P22629 whole entry, looked up): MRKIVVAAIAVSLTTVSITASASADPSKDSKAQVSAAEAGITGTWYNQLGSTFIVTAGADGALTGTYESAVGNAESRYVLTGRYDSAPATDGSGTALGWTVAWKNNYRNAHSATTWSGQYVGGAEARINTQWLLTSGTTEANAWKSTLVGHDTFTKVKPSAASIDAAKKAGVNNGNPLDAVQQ
Test [16] in a line: small-molecule binders of probe aInhba, primary screen, biochemical, small-molecule microarray, 635/667 nm fluorescence (AID 1148).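 Note: score merges 667nm spot fluorescence with signal-to-noise for antibody binding to printed compounds.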 Particulars: higher = more signal.
Test [17] concerns the target Torsin-1A (Homo sapiens) (UniProt O14656). The test can be described thus: torsin A binders from cell lysate, primary screen, small-molecule microarray, wild-type, 635/667 nm (AID 1149). Particulars: COS7 hTOR1A-WT lysate, 635 nm fluorescence, higher = more signal.
For test [18] the target is unchanged. The test can be described thus: small-molecule binders of mutant TOR1A in lysate, primary screen, cell lysate, small-molecule microarray, COS7 lysate, 635/667 nm fluorescence (AID 1150).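 Note: score pools 667 nm emission and signal to noise measuring lysate protein binding.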 Particulars: COS7 hTOR1A mutant lysate, 635 nm fluorescence, higher = more signal.
Test [19] concerns Sonic hedgehog protein (Shh). The test can be described thus: small-molecule binders of Shh protein, primary screen, biochemical, small-molecule microarray, 635/667 nm fluorescence (AID 1151).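 Note: Shh protein binding to compounds spotted on small-molecule microarray slides; score combines spot fluorescence intensity with signal-to-noise across triplicate slides.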 The following applies: small-molecule microarray binding, 635 nm fluorescence; higher = more signal.

The source made the active and inactive calls. Unless noted, the rule behind the calls is not given here.

Fibroblast growth factor 2 (Homo sapiens), sequence (P09038 whole entry, looked up): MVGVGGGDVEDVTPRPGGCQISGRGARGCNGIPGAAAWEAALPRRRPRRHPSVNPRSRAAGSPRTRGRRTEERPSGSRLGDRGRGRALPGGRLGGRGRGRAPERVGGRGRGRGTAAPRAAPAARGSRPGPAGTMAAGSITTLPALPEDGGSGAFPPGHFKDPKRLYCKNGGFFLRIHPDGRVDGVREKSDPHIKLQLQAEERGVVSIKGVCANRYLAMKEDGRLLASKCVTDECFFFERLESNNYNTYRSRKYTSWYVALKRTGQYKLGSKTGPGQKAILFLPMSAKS
Torsin-1A (Homo sapiens), sequence (O14656 whole entry, looked up): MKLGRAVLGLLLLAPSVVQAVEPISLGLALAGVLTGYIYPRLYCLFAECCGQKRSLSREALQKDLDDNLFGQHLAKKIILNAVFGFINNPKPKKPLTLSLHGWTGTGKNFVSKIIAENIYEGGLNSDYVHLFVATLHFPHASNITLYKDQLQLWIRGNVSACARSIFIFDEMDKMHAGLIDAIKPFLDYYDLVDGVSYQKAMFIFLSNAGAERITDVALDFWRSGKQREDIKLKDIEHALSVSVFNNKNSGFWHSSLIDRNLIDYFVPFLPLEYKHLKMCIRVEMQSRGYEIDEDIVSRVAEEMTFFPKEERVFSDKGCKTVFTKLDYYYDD
Follistatin (Homo sapiens), sequence (P19883 whole entry, looked up): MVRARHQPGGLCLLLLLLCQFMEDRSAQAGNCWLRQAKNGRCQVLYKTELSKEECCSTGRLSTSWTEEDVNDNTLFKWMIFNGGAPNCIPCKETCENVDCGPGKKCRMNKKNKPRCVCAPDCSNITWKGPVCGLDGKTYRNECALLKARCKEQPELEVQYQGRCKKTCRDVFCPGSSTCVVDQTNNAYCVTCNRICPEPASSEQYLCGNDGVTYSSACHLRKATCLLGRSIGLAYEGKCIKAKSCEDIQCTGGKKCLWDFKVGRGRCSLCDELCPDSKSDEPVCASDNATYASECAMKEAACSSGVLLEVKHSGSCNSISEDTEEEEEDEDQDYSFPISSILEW

For `O=c1cccc(-c2cccc3ccccc23)o1`, the composite z-score in [1] was 0.874; in test [2] it was 1.2; in [3], 1.35; in [4] it was 0.708; in [5], 0.26; in [6], -0.32. In addition, the composite z-score was -0.789 in the test on Lefty1; 0.8 in test [8]; -0.0859 in test [10]; 0.112 in test [15]; -0.0471 in [16]; 0.272 with Torsin-1A (Homo sapiens) [17]. Besides, the composite z-score is -0.0514 in the test with Torsin-1A (Homo sapiens) [18] and -0.343 in test [19]. Further, the z-score is 0.316 in [7]; 1.52 (inactive) in [9]; -0.779 (inactive) in test [11]; -0.469 (inactive) in test [12]; 0.182 (inactive) in test [13]; 0.092 (inactive) in test [14].

As for `COC(=O)[C@@]1(Cc2ccc(OC)cc2)[C@H]2c3cc(C(=O)N(C)C)n(Cc4ccc(OC)c(OC)c4)c3C[C@H]2CN1C(=O)c1ccccc1`, the composite z-score is 1.26 in test [1]; 1.25 in test [2]; 0.96 in [3]; 0.844 in [4]; 0.745 in test [5]; -0.3 in test [6]. Besides, the composite z-score with Lefty1 was -0.257; in test [8] it was 0.951; in test [10] it was 0.171; in [15], 1.67; in [16] it was 0.55; with Torsin-1A (Homo sapiens) [17], 0.258. Besides, the results for the composite z-score (in the test with Torsin-1A (Homo sapiens) [18]; in [19]) were 1.17 and -0.521, respectively. Further, the z-score was 0.327 in test [7]; 1.72 (inactive) in test [9]; -2.97 (inactive) in test [11]; 0.437 (inactive) in test [12]; 0.583 (inactive) in [13]; 0.292 (inactive) in [14].

For `O=C1O[C@H](c2ccccc2)[C@H](c2ccccc2)N2[C@H]1[C@@H](C(=O)Nc1nc3ccccc3s1)[C@]1(C(=O)Nc3ccc(C#CC4=CCCCC4)cc31)[C@H]2c1ccc(OCCO)cc1`, the composite z-score in test [1] stood at 1.62; in test [2] it was 1.18; in test [3] it was 0.148; in [4], 0.831; in test [5], 1.12; in test [6], 0.579. Also, the composite z-score in the test with Lefty1 is 0.077; in test [8], 0.916; in test [10] it was 0.706; in test [15], 1.73; in [16], 0.417; with Torsin-1A (Homo sapiens) [17], 0.0608. Besides, the composite z-score with Torsin-1A (Homo sapiens) [18] is 0.407; in test [19] it was 0.598. Moreover, the z-score was -2.24 in test [7]; -3.28 (inactive) in test [9]; -1.3 (inactive) in [11]; -0.711 (inactive) in [12]; 0.128 (inactive) in test [13]; 0.205 (inactive) in [14].

On to `COc1ccc([Si](C)(C)[C@@H]2[C@@H](CC(=O)N3Cc4ccccc4C[C@H]3CO)O[C@]3(C(=O)N(Cc4cccc(N5C(=O)COc6ccccc65)c4)c4ccccc43)[C@H]2C)cc1`, for which the composite z-score in test [1] was 1.16; in test [2], 1; in [3], 0.261; in [4] it was 0.269; in [5], 1.26; in [6], 1.76. Moreover, the composite z-score in the test with Lefty1 was 1.25; in test [8], 0.0948; in test [10] it was -0.0857; in test [15] it was 0.535; in [16] it was -0.18; with Torsin-1A (Homo sapiens) [17], 0.718. Besides, the results for the composite z-score (with Torsin-1A (Homo sapiens) [18]; in [19]) were 0.301 and 1.57, respectively. The z-score in test [7] is -0.0295; in test [9] it was -0.438 (inactive); in test [11] it was -4.33 (inactive); in test [12], -0.219 (inactive); in [13] it was 3.56 (inactive); in test [14] it was -0.431 (inactive).

As for `O=C1OCCC/C=C\[C@H]2OC34C=CCN(CCN5CCOCC5)C(=O)[C@H]3N(CCO)C(=O)[C@@H]4C12` (stereo not given in full), the composite z-score was 2.47 in test [1]; -1.64 in [2]; -0.3 in test [3]; -0.786 in test [4]; -0.981 in test [5]; -0.322 in test [6]. The composite z-score in the test on Lefty1 was -1.57; in [8] it was -0.365; in test [10], -0.425; in test [15] it was -0.671; in [16], -0.203; in the test with Torsin-1A (Homo sapiens) [17], -0.176. For the same compound, the composite z-score with Torsin-1A (Homo sapiens) [18] is -0.506; in test [19], -0.703. For the same compound, the z-score was -1.08 in test [7]; 0.634 (inactive) in test [9]; 0.364 (inactive) in [11]; 0.145 (inactive) in test [12]; -0.342 (inactive) in test [13]; 0.0806 (inactive) in [14].
